High-throughput results: PubChem, National Center for Advancing Translational Sciences (NCATS)
NS1 function inh: qHTS Assay for Inhibitors of Influenza NS1 Protein Function; Potency, µM (highest dose often 46.1 µM), without a hit: at the highest dose activity, positive = more growth; AID 2326, 2010; 270,000 compounds, 0.4% hits; note: actives are rising curves; nearly all actives have a fitted effect of over 50% in size
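Recovery from NS1-induced slow growth read by OD600 in budding yeast switched to galactose assay medium (pH 6.0, -URA) at 1:100 dilution. Compound 23 nl per well; the matching strain lacking NS1 serves as control.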
Pf growth 48h: Primary qHTS for delayed death inhibitors of the malarial parasite plastid, 48 hour incubation | P. falciparum luciferase growth in erythrocytes, 48 h | Potency, µM (highest dose often 28.7 µM), without a hit: at the highest dose activity change, negative = inhibition, actives largely listed as inhibitors | 310,000 compounds, 5.9% hits | AID 504832, 2011; active = well fitted inhibition curve with a large enough effect; inconclusive = small, poorly fitted or top-dose-only effect, or another doubt; inactive = no such curve, though single readings can be large or run the other way; note: % is set by controls: 0 for no effect and ±100 for the full control effect
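First compound was added to culture medium, then infected red cells at 0.1% parasitemia and 2% hematocrit (final). After incubation at 37 C under 5% CO2, luciferase detection reagent was dispensed and light output recorded.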
RE007 growth inh: qHTS Assay for Inhibitors of the HIV-1 protein Vpr; S. pombe RE007 Vpr strain, BacTiter-Glo ATP luminescence, 24 h; Potency, µM (highest dose often 92.2 µM), for the others: at the top dose activity change, negative = less growth, most hits filed as inhibitors; 360,000 compounds, 0.21% hits; AID 651644, 2012; active = well fitted falling curve with a large enough effect; inconclusive = small, poorly fitted or top-dose-only effect; inactive = no such curve, though single readings can be large or run the other way; note: % is set by controls: 0 for no effect and ±100 for the full control effect; nearly all actives have a fitted effect of over 50% in size
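Fission yeast RE007 carrying one integrated HIV-1 vpr copy, seeded at OD 0.01 in PMG+AL medium with 23 nL pinned compound. Grown 24 h at 30 degrees; viability read by BacTiter-Glo luminescence after 5 min.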
Pf growth 96h: Primary qHTS for delayed death inhibitors of the malarial parasite plastid, 96 hour incubation; 320,000 compounds, 6.9% hits; Potency, µM (titrated, usually from 28.7 µM), inactives show at the top dose activity change, negative = inhibition, actives largely listed as inhibitors; P. falciparum luciferase reporter growth, 96 h; AID 504834, 2011; active = well fitted inhibition curve with a large enough effect; inconclusive = small, poorly fitted or top-dose-only effect, or another doubt; inactive = no such curve, though single readings can be large or run the other way; note: % is set by controls: 0 for no effect and ±100 for the full control effect
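96 h incubation, 37 C, 5% CO2, of luciferase-reporter P. falciparum-infected RBCs (2% hematocrit, 0.05% parasitemia final) with test compounds; endpoint luminescence.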
SARS PLpro yeast: qHTS of Yeast-based Assay for SARS-CoV PLP; AID 485353, 2010; S. cerevisiae expressing SARS-CoV PLpro, growth rescue; Potency, µM (series often up to 32.9 µM), for the others: at the highest dose activity, positive = growth rescue, most hits filed as activators; 330,000 compounds, 0.19% hits; note: 0% is about no effect; nearly all actives have a fitted effect of over 55% in size
Numbers without * were called inactive; u = inconclusive; x = no result shown; [ ] = another dose, or the depositor's remark. In the library only some 9.5% were active in any assay of this set; here they are far more common. Unless noted, calls come from the whole dose curve. Potency is the fitted concentration of half-maximal effect.

SMILES | NS1 function inh | Pf growth 48h | RE007 growth inh | Pf growth 96h | SARS PLpro yeast
CC(C)C(NC(=O)c1ccc(C(C)(C)C)cc1)C(=O)Nc1ccc(N2CCOCC2)cc1 (configuration not stated) | x | 13µM* | 1% | u | -3%
Cc1ccc(C(=O)c2c3ccc([N+](=O)[O-])cc3[n+]([O-])n2CCCN)cc1 | x | -94% | -11% | u | -3%
CC1CCCC(C)N1CCCNC(=O)c1ccc2nc(N3CCOCC3)sc2c1 (configuration not stated) | 4% | -12% | -8% | 79% | -4%
COC(=O)Cc1[nH]n(-c2ccccc2)c(=O)c1C(C)=Nc1ccccc1 | x | 39% | -3% | 10% | -1%
CC(C)Nc1nc(NC(C)(C)C)nc(Oc2ccc(=O)n(C)n2)n1 | 4% | 0% | 9% | 11% | 1%
CC(OC(=O)/C=C/c1ccccc1)C(=O)Nc1cccc(C#N)c1 (configuration not stated) | x | u | 0% | 33% | -3%
c1ccc(COC2COC3C(OCc4ccccc4)COC23)cc1 (configuration not stated) | x | x | -1% | x | x
COc1cccc(C2=NOC(C(=O)Nc3cc(C)on3)C2)c1 (configuration not stated) | -5% | -6% | 5% | -7% | 1%
Cc1ccc(OCC(=O)N(c2ccccn2)C2CCCCC2)c(C)c1 | -15% | u | x | 7.4µM* | -3%
CC1(C)CC(NC(=O)c2ccc(Br)o2)CC(C)(C)N1 | 6% | -1% | -12% | 2% | 0%
CCS(=O)(=O)NCCc1cc2c(OC)ccc(OC)c2[nH]c1=O | -1% | -24% | 13% | 2.1µM* | 3%
C=CCCN(C(CC(C)C)C(=O)OC)S(=O)(=O)c1ccccc1Br (configuration not stated) | -3% | u | -4% | 12µM* | -6%
COc1ccc(CCNC(=O)c2cc3c(=O)n4ccccc4nc3n(CCCN3CCOCC3)c2=N)cc1OC | 7% | 2.3µM* | -13% | 2.1µM* | -3%
O=C1CC(C(=O)Nc2cccc3ccccc23)C2(CCCC2)O1 (configuration not stated) | 5% | 22% | -1% | 1.5µM* | -9%
CN(c1cccc(NC(=O)CN(c2ccc(C34CC5CC(CC(C5)C3)C4)cc2)S(C)(=O)=O)c1)S(C)(=O)=O | u | u | 9% | 17µM* | -1%
COCCNC(=S)N1CCc2cc(OC)c(OC)cc2C1c1cccs1 (configuration not stated) | x | 2.9µM* | 5% | 5.9µM* | 1%
COc1ccc(-c2cc(C(=O)Nc3cc(C)ccc3O)no2)cc1 | 2% | -17% | 8% | 3.3µM* | 0%
NNC(=O)[C@H](Cc1ccccc1)NC(=O)NCCc1ccccc1 | 6% | -1% | -8% | 4% | 2%
COc1ccc(C(=O)NCCc2c[nH]c3ccccc23)cc1S(=O)(=O)N1CCCCC1C (configuration not stated) | x | 8.3µM* | 6% | 13µM* | 8%
COc1cc(C(=O)NCc2nnc(SCC(=O)NC3CCCC3)o2)cc(OC)c1OC | 17% | 18% | -7% | 8.3µM* | 1%
Cc1cccc(C(=O)N2N=C(c3ccc(NS(C)(=O)=O)cc3)CC2c2cccs2)c1 (configuration not stated) | 17% | 8.3µM* | -1% | u | 0%
COc1nnc(-c2ccc(C)c(S(N)(=O)=O)c2)c2ccccc12 | 8% | x | 18% | 2.9µM* | 0%
CCCCCc1cc(=O)oc2c(C(CCN3CCCC(C)C3)c3ccc(N(C)C)cc3)c(OC)cc(OC)c12 (configuration not stated) | u | u | 3% | 8.3µM* | -6%
O=C(CCc1ccccc1)Nc1cc(Cl)ccc1O | -153% | 10µM* | -7% | u | -17%
CN1CCN(c2nc3c(c(=O)n(C)c(=O)n3C)n2Cc2ccccc2F)CC1 | -2% | -14% | -7% | -21% | 3%
SMILES | NS1 function inh | Pf growth 48h | RE007 growth inh | Pf growth 96h | SARS PLpro yeast
CC(C)(C)c1ccc2c(c1)OC(C(=O)N/N=C/c1ccc([N+](=O)[O-])o1)CO2 (configuration not stated) | 2% | u | -14% | 2.9µM* | -4%
CCN/C=C(\C#N)S(=O)(=O)c1ccc(Br)cc1 | 0% | 2% | 2% | 34% | 1%
O=S(=O)(Nc1ccccc1O)c1ccc(Cl)nc1 | 2% | 6% | 11% | 19% | 1%
C[C@@]12C(=O)Nc3ccc(Br)cc3C(=O)N1[C@H]1c3cc(Cl)ccc3OC[C@@H]1[C@@H]2c1ccccc1 | x | 3.7µM* | 5% | 3.3µM* | -2%
O=C(NC(=S)Nc1ccccn1)c1cncc(Br)c1 | 7% | 33% | -11% | -7% | 17%
COc1ccc(CCN(C)c2ncnc3sccc23)cc1OC | x | -5% | 1% | 4% | -9%
C=CCSc1nc(N)c2c3c(sc2n1)CN(C)CC3 | 2% | u | 1% | 2.1µM* | 0%
COc1ccc(N2CCN(C(=O)C3Cc4ccccc4CN3C(=O)c3ccco3)CC2)cc1 (configuration not stated) | x | 8.3µM* | 24% | u | 0%
Cc1ccc(/C=C2/NC(=O)N(Cc3ccccc3)C2=O)o1 | -53% | -19% | 45µM* | -18% | -66%
COC(=O)c1ccc(-n2c(CCC(=O)O)ccc2-c2ccccc2)cc1 | 2% | -3% | 34% | 3.7µM* | -4%
COc1cc(C(=O)N2CCCC(c3nc(-c4cccs4)no3)C2)cc(OC)c1OC (configuration not stated) | -54% | -21% | 4% | 30% | -3%
COc1cc(O)c(C(CC(=O)N2CCN(c3ccccc3)CC2)c2ccc(N(C)C)cc2)c(OC)c1 (configuration not stated) | -35% | u | 7% | 12µM* | 0%
C=CCn1c(Cc2c(C)[nH]c3ccccc23)nnc1SCC(=O)NCc1ccc(F)cc1 | -2% | 8.3µM* | 3% | 0.26µM* | 4%
Cc1csc(SCC(=O)Nc2ccc(C)c(F)c2)n1 | x | -12% | -5% | u | 6%
Cn1c(=O)n(CC(N)=O)c(=O)c2c1nc1n2CCCN1Cc1ccccc1 | 6% | 0%[0.00184 µM] | -9% | 5% | 0%
Cc1cccc(NC(=O)C(C)Sc2nc3ccccc3c(=O)n2CCCN2CCOCC2)c1 (configuration not stated) | x | 13µM* | -3% | 8.3µM* | -1%
COc1ccc(C(=O)/C=C/c2ccc(N(C)C)cc2)c(OC)c1 | 8% | u | -10% | 2.1µM* | -2%
CCc1ccc(/C(C)=N\Nc2ccc([N+](=O)[O-])cc2)cc1 | -65% | 31% | 22% | 4.1µM* | -6%
